A selection: hits, their analogues and other compounds. The true share with any hit is near 19%.
DT40 TDP1 CPT: qHTS for Inhibitors of human tyrosyl-DNA phosphodiesterase 1 (TDP1): qHTS in cells in presence of CPT | chicken DT40 Tdp1-/-;hTDP1 cells + 20 nM CPT, ATP luminescence, 48 h | actives 12% (n = 420,000) | Potency, µM (titrated, usually from 46.2 µM), for the others: at the highest dose activity change, negative = growth inhibition, usual class: inhibitors; note: nearly all actives have a fitted effect of over 55% in size
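Cell growth measured by CellTiter-Glo luminescence after a minimum 48 h, 37 C compound exposure with 20 nM CPT in Tdp1-knockout DT40 cells stably expressing hTDP1, seeded 400/well; qHTS titration format.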
KB-V1 MDR tox: qHTS assay for MDR1-selective chemotherapeutics: Primary screen using the drug-selected MDR subline cells KB-V1; KB-V1 MDR cells viability, CellTiter-Glo, 72 h; Potency, µM (highest dose often 46.1 µM), usual class: cytotoxic; actives 3.4% (n = 400,000); note: nearly all actives have a fitted effect of over 60% in size
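KB-V1 MDR subline cells in DMEM (phenol-red free, 10% FBS) exposed to compounds in qHTS concentration series for 72 h at 37 degrees C. Viability read by CellTiter-Glo luminescence; concentration-effect curves fitted after normalization and correction.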
DT40 TDP1 no CPT: qHTS for Inhibitors of human tyrosyl-DNA phosphodiesterase 1 (TDP1): qHTS in cells in absence of CPT; actives 15% (n = 420,000); AID 686978, 2013; Potency, µM (doses to about 46.2 µM), without a hit: top-dose activity change, negative = growth inhibition, actives largely listed as inhibitors; DT40 Tdp1-/- hTDP1 cells, no CPT, ATP luminescence, 48 h; note: nearly all actives have a fitted effect of over 55% in size
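Readout: luminescence from CellTiter-Glo after 30 min in the dark at RT. Cells: DT40 Tdp1-/- with stable hTDP1, 400/well. Exposure: compounds alone, ≥48 hr, 37 °C.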
HT1080-NT tox: qHTS for induction of synthetic lethality in tumor cells producing 2HG: qHTS for the HT-1080-NT fibrosarcoma cell line. actives 1.6% (n = 360,000). HT-1080-NT fibrosarcoma viability, CellTiter-Glo ATP luminescence, 48 h. Potency, µM (top dose mostly 46.1 µM), for inactives: at the highest dose activity, negative = less viability, hits mostly cytotoxic. AID 686970, 2013;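 note: NT is the 2HG producing partner of a matched IDH1 knockdown line; 0% = DMSO-treated cells and -100% = media-only wells without cells; nearly all actives have a fitted effect of over 55% in size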
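Viability of the 2HG-overproducing fibrosarcoma line after 48 hours of compound exposure at 37 degrees C was determined by luminescence with CellTiter-Glo, and concentration-effect curves were then fitted and categorized.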
HT1080 IDH1KD tx: qHTS for induction of synthetic lethality in tumor cells producing 2HG: qHTS for the HT-1080-IDH1KD cell line | Potency, µM (highest dose often 46.1 µM), for inactives: at the top dose activity, negative = toxicity, usual class: cytotoxic | actives 2% (n = 360,000) | HT-1080 IDH1 knockdown viability, ATP luminescence, 48 h | AID 686971, 2013;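 note: 0% = DMSO wells and -100% = cell-free medium wells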
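% activity derives from luminescence (CellTiter-Glo), normalised to DMSO and no-cell wells. HT-1080-IDH1KD cells, 750/well, had 48 h compound exposure at 37 °C.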
KB-3-1 cytotox: qHTS assay for MDR1-selective chemotherapeutics: Primary screen using the parental adenocarcinoma cell KB-3-1; actives 1.4% (n = 400,000); AID 1347075, 2019; Potency, µM (titrated, usually from 46.1 µM), most hits filed as cytotoxic; KB-3-1 viability, CellTiter-Glo ATP luminescence, 72 h; note: nearly all actives have a fitted effect of over 60% in size
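Screening of KB-3-1 cells (DMEM, 10% FBS, phenol-red free) ran from lowest to highest compound concentration; after 72 h at 37 °C viability was read luminescently and curves fitted.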
Starred values were filed as active, the others as inactive. Calls come from the whole dose curve; as a rule, active = well fitted curve in the direction sought with a large enough effect; inconclusive = small, poorly fitted or top-dose-only effect, or another doubt; inactive = no such curve, though single readings can be large; an effect the other way counts as inactive or inconclusive. Unless noted, % is set by controls: 0 for no effect and ±100 for the full control effect; potency is the fitted concentration of half-maximal effect.

For CCc1cccc2c(C(=S)N3CCOCC3)c[nH]c12 the results were DT40 TDP1 CPT 0.8%, KB-V1 MDR tox inactive, DT40 TDP1 no CPT -11.3%, HT1080-NT tox 10.5%, HT1080 IDH1KD tx 23.3% and KB-3-1 cytotox inactive.
Cc1ccc(NCc2n[nH]c(=S)n2Cc2ccccc2)cc1Cl was read as DT40 TDP1 CPT inconclusive, KB-V1 MDR tox inactive, DT40 TDP1 no CPT inconclusive, HT1080-NT tox -23.7%, HT1080 IDH1KD tx -20.2% and KB-3-1 cytotox inactive.
For S=C(NCCc1ccccc1)N1CCCC1 the results were DT40 TDP1 CPT 11.0%, KB-V1 MDR tox inactive, DT40 TDP1 no CPT 9.2%, HT1080-NT tox -0.1%, HT1080 IDH1KD tx -5.3% and KB-3-1 cytotox inactive.
Screening COc1ccc(-c2ccc3c(c2)c(-c2cccs2)c(-c2cc(OC)cc(OC)c2)n3C)cc1 returned DT40 TDP1 CPT inconclusive, KB-V1 MDR tox inactive, DT40 TDP1 no CPT 23.1µM*, HT1080-NT tox -1.3%, HT1080 IDH1KD tx -1.4% and KB-3-1 cytotox inactive.
For C(=C\c1ccccc1)/CN1CCN(C(c2ccccc2)c2nnnn2C2CCCC2)CC1 (stereo unspecified) the results were DT40 TDP1 CPT 18.4µM*, KB-V1 MDR tox inactive, DT40 TDP1 no CPT 23.1µM*, HT1080-NT tox inconclusive, HT1080 IDH1KD tx inconclusive and KB-3-1 cytotox inactive.
Screening C=CCN1C(c2ccccc2)=CS/C1=C(/C#N)c1nnc(N2CCOCC2)n1-c1ccccc1 returned DT40 TDP1 CPT 18.4µM*, KB-V1 MDR tox inactive, DT40 TDP1 no CPT 14.6µM*, HT1080-NT tox 0.9%, HT1080 IDH1KD tx -2.9% and KB-3-1 cytotox inactive.
Screening O=C(Nc1ccc(S(=O)(=O)N2CCCCC2)cc1)C1CCCN(C(=O)c2ccc(Cl)cc2)C1 (stereo unspecified) returned DT40 TDP1 CPT inconclusive, KB-V1 MDR tox inactive, DT40 TDP1 no CPT 20.6µM*, HT1080-NT tox -8.3%, HT1080 IDH1KD tx -10.1% and KB-3-1 cytotox 9.2µM*.
`Cc1ccc(-c2nnc(SCC(N)=O)nc2-c2ccc(C)cc2)cc1` gave DT40 TDP1 CPT inconclusive, KB-V1 MDR tox inactive, DT40 TDP1 no CPT inconclusive, HT1080-NT tox -14.1%, HT1080 IDH1KD tx -0.2% and KB-3-1 cytotox inactive.
COc1cc(OC)cc(C(=O)NC(=S)NNC(=O)[C@H]2C[C@@H]2c2ccccc2)c1 was read as DT40 TDP1 CPT inconclusive, KB-V1 MDR tox inconclusive, DT40 TDP1 no CPT 18.4µM*, HT1080-NT tox -2.2%, HT1080 IDH1KD tx -9.5% and KB-3-1 cytotox inactive.
COc1ccc2c(c1)cc(C(=O)N[C@@H](Cc1ccccc1)C(=O)O)n2C was read as DT40 TDP1 CPT 0.5%, KB-V1 MDR tox inactive, DT40 TDP1 no CPT -23.9%, HT1080-NT tox 2.5%, HT1080 IDH1KD tx 0.7% and KB-3-1 cytotox inactive.
`O=C(COC(=O)c1cccc(OC(F)F)c1)Nc1cc(S(=O)(=O)N2CCCC2)ccc1Cl` gave DT40 TDP1 CPT inconclusive, KB-V1 MDR tox inactive, DT40 TDP1 no CPT inconclusive, HT1080-NT tox -1.7%, HT1080 IDH1KD tx 0.5% and KB-3-1 cytotox inactive.
`COCCn1c(SCC(=O)NC2CCCC2)nnc1-c1ccco1` gave DT40 TDP1 CPT 8.8%, KB-V1 MDR tox inactive, DT40 TDP1 no CPT 4.3%, HT1080-NT tox -0.1%, HT1080 IDH1KD tx 9.4% and KB-3-1 cytotox inactive.
For Cc1c(C(=O)NC2CCCc3ccccc32)oc2ccc(S(=O)(=O)N3CCOCC3)cc12 (stereo unspecified) the results were DT40 TDP1 CPT inconclusive, KB-V1 MDR tox inactive, DT40 TDP1 no CPT inconclusive, HT1080-NT tox -7.5%, HT1080 IDH1KD tx -11.4% and KB-3-1 cytotox inactive.
`CN(C)c1ccc(/C=C2/C[N+](C)(C)C/C(=C/c3ccc(N(C)C)cc3)C2=O)cc1` gave DT40 TDP1 CPT 2.59µM*, KB-V1 MDR tox inactive, DT40 TDP1 no CPT 3.66µM*, HT1080-NT tox inconclusive, HT1080 IDH1KD tx 16.4µM* and KB-3-1 cytotox 16.4µM*.
`Nc1ccc2nn(-c3cccc4ccccc34)nc2c1` gave DT40 TDP1 CPT 11.6µM*, KB-V1 MDR tox inactive, DT40 TDP1 no CPT 16.4µM*, HT1080-NT tox -11.2%, HT1080 IDH1KD tx -3.7% and KB-3-1 cytotox inactive.
`O=C(CN1CCN(CC(=O)Nc2ccccc2F)CC1)Nc1cccc(F)c1` gave DT40 TDP1 CPT -21.9%, KB-V1 MDR tox inactive, DT40 TDP1 no CPT -25.4%, HT1080-NT tox 15.4%, HT1080 IDH1KD tx 21.5% and KB-3-1 cytotox inactive.
`O=C1c2ccccc2C(=O)N1/N=C/c1ccc(O)c(O)c1O` gave DT40 TDP1 CPT 4.11µM*, KB-V1 MDR tox inactive, DT40 TDP1 no CPT inconclusive, HT1080-NT tox -6.8%, HT1080 IDH1KD tx -2.9% and KB-3-1 cytotox inactive.
Cc1c(C(=O)OCc2nc3ccsc3c(=O)[nH]2)oc2ccccc12 was read as DT40 TDP1 CPT -21.2%, KB-V1 MDR tox inconclusive, DT40 TDP1 no CPT -4.5%, HT1080-NT tox 12.0%, HT1080 IDH1KD tx -3.6% and KB-3-1 cytotox inactive.
Screening CCOC(=O)Cn1nc(/C=C/c2ccc(C(C)C)cc2)ccc1=O returned DT40 TDP1 CPT 14.6µM*, KB-V1 MDR tox inactive, DT40 TDP1 no CPT inconclusive, HT1080-NT tox -3.0%, HT1080 IDH1KD tx -0.7% and KB-3-1 cytotox inconclusive.
Screening CCCCCCCNC(=O)C1(CC2CC(c3ccc(Cl)cc3)=NO2)CCNCC1 (stereo unspecified) returned DT40 TDP1 CPT 8.2µM*, KB-V1 MDR tox inactive, DT40 TDP1 no CPT 10.3µM*, HT1080-NT tox -2.6%, HT1080 IDH1KD tx -24.1% and KB-3-1 cytotox inconclusive.
For O=C(Nc1cccc(S(=O)(=O)N2CCCCC2)c1)Nc1ccc(Cl)cc1Cl the results were DT40 TDP1 CPT inconclusive, KB-V1 MDR tox inconclusive, DT40 TDP1 no CPT inconclusive, HT1080-NT tox 20.6µM*, HT1080 IDH1KD tx 16.4µM* and KB-3-1 cytotox inconclusive.
Screening O=C(CC(=O)c1ccccc1O)c1cccc(F)c1 returned DT40 TDP1 CPT 6.51µM*, KB-V1 MDR tox inconclusive, DT40 TDP1 no CPT 4.11µM*, HT1080-NT tox inconclusive, HT1080 IDH1KD tx inconclusive and KB-3-1 cytotox inconclusive.
For Cc1ccc(O)c(-c2cc(-c3cccc(F)c3)n[nH]2)c1 the results were DT40 TDP1 CPT inconclusive, KB-V1 MDR tox inconclusive, DT40 TDP1 no CPT inconclusive, HT1080-NT tox 1.2%, HT1080 IDH1KD tx -0.9% and KB-3-1 cytotox inconclusive.
For Cc1nn(-c2ccccc2)c(C)c1/C=N/NC(=O)c1cc(O)cc(O)c1 the results were DT40 TDP1 CPT 1.9%, KB-V1 MDR tox inactive, DT40 TDP1 no CPT -14.0%, HT1080-NT tox -18.4%, HT1080 IDH1KD tx -5.8% and KB-3-1 cytotox inactive.
For O=C(N/N=C/c1ccccc1O)C1SCCCS1 the results were DT40 TDP1 CPT 11.6µM*, KB-V1 MDR tox inactive, DT40 TDP1 no CPT 6.51µM*, HT1080-NT tox inconclusive, HT1080 IDH1KD tx 16.4µM* and KB-3-1 cytotox inconclusive.
`COc1ccc(-c2cnc3c(NC=O)cc(-c4ccccc4OC)cn23)cc1OC` gave DT40 TDP1 CPT 0.0291µM*, KB-V1 MDR tox 1.16µM*, DT40 TDP1 no CPT 0.0073µM*, HT1080-NT tox 0.0461µM*, HT1080 IDH1KD tx 0.184µM* and KB-3-1 cytotox 0.184µM*.
`CCOc1ccc(N/C(SC)=C(/C#N)C(N)=O)cc1` gave DT40 TDP1 CPT -10.6%, KB-V1 MDR tox inactive, DT40 TDP1 no CPT -12.7%, HT1080-NT tox 6.3%, HT1080 IDH1KD tx 0.7% and KB-3-1 cytotox inactive.

High-throughput results as filed in PubChem.
